In PubChem BioAssay (NCATS):
Results filed as inconclusive are left out. Active and inactive are the calls of the source. Calls follow the shape of the dose curve; as a rule, active = well fitted inhibition curve with a large enough effect; inconclusive = small, poorly fitted or top-dose-only effect; inactive = flat fitted curve, though single readings scatter.

Key:
Experiment in all cases: qHTS profiling for inhibitors of Plasmodium falciparum proliferation (AID 504749); also: nearly all actives have a fitted effect of over 60% in size
Details in all cases: P. falciparum in erythrocytes, SYBR Green DNA, 72 h; series mostly up to 28.7 µM
AA1029 = test system: AA1029
Outline: (§1)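 P. falciparum-infected erythrocytes (0.3% parasitemia, 2.5% hematocrit final) were exposed to compounds for 72 h at 37 C in 5% CO2, then lysed with SYBR Green buffer overnight at room temperature; parasite DNA fluorescence was normalized to artemisinin and DMSO controls.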

AS120 = test system: AS120
Outline: as §1

ATS189 = test system: ATS189
Outline: as §1

ATS95 = test system: ATS95
Outline: as §1

C2A = test system: C2A
Outline: as §1

CP185 = test system: CP185
Outline: as §1

CP191 = test system: CP191
Outline: as §1

CP192 = test system: CP192
Outline: as §1

CP194 = test system: CP194
Outline: as §1

CP201 = test system: CP201
Outline: as §1

CP203 = test system: CP203
Outline: as §1

CP211 = test system: CP211
Outline: as §1

CP215 = test system: CP215
Outline: as §1

CP217 = test system: CP217
Outline: as §1

CP237 = test system: CP237
Outline: as §1

CP238 = test system: CP238
Outline: as §1

CP247 = test system: CP247
Outline: as §1

CP250 = test system: CP250
Outline: as §1

CP252 = test system: CP252
Outline: as §1

CP256 = test system: CP256
Outline: as §1

Measured: Potency

CN1C(=O)C[C@@H](C(=O)N[C@@H](Cc2cnc[nH]2)C(=O)N2CCC[C@H]2C(N)=O)NC1=O
inactive: all assays above

CC(C)(C)CC(C)(C)c1cc(Cc2cc(C(C)(C)CC(C)(C)C)cc(-n3nc4ccccc4n3)c2O)c(O)c(-n2nc3ccccc3n2)c1
inactive: all assays above

CC12CCC(C[N+](C)(CCC[N+](C)(C)C)C1)C2(C)C (stereo not given)
inactive: all assays above

CC1=CC(=O)NS(=O)(=O)O1
inactive: all assays above

CCCCCCCCCCCCCCCCCC(=O)OC[C@@H](O)[C@H]1OC[C@H](O)[C@H]1O
inactive: all assays above

Nc1ncnc2c1ncn2[C@H]1CC[C@@H](CO)O1
inactive: all assays above

CC(=O)NCCCS(=O)(=O)O
inactive: all assays above

COC(=O)CC[C@H](N)C(=O)O
inactive: all assays above

CNC(=O)C[C@@H](N)C(=O)N[C@@H](C(=O)N[C@@H]1C(=O)N2[C@@H]1SC(C)(C)[C@@H]2C(=O)O)c1ccc(O)cc1
inactive: all assays above

CCN(CC)C(=O)c1cccnc1
inactive: all assays above

Cc1cccc(Nc2ncccc2C(=O)O)c1C
inactive: all assays above

CC(CNC(=O)c1cccnc1)NC(=O)c1cccnc1 (stereo not given)
inactive: all assays above

NC(N)=O
inactive: all assays above

O=C1c2ccccc2C(=O)C1c1ccc(Cl)cc1
inactive: all assays above

CCCCCCCCCCCCOCCCN
inactive: all assays above

CCCCCCCCCCCCCCCCCC[N+](C)(C)CCC[Si](OC)(OC)OC
inactive: all assays above

Nc1nccs1
inactive: all assays above

Oc1ccc(Cl)c2c1CCC2
inactive: all assays above
